Assay outcomes as filed in PubChem BioAssay.
A selection: hits, their analogues and other compounds. The true share with any hit is near 5.9%.
rCAG binder: molecules binding r(CAG) RNA repeats. r(CAG) RNA repeat, TO-PRO-1 dye displacement fluorescence. inhibition, % at 3 µM. 370,000 compounds, 1.3% hits;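 active means inhibition above the plate cutoff, the mean of all test compounds on that plate plus 3 SD, cut at about 35% in these data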;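 further: higher means more dye released from RNA so lower well fluorescence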
ALR inh: human ALR oxidase inhibition via reduced H2O2. purified ALR, DTT oxidation, H2O2 HRP-luminol luminescence. P55789. AID 485317. inhibition, % (test concentration not listed). 290,000 compounds, 3.8% hits;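 active means mean replicate inhibition above about 79%, with every replicate also reaching it, limit read from the data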
Target sequence (P55789 whole entry, looked up): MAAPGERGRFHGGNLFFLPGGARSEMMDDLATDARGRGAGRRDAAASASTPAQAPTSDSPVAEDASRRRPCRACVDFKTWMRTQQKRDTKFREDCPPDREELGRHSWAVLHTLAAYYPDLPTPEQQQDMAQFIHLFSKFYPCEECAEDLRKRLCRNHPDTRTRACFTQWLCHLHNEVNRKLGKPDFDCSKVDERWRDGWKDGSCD
Rtt109 HAT inh: blocks Candida albicans Rtt109/Vps75 acetyltransferase activity. purified Rtt109/Vps75, ThioGlo CoA-SH fluorescence, 4 h. Q5AAJ8. 330,000 compounds, 0.16% hits. inhibition, % at 34.9 µM;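 active means inhibition of at least 50% in every replicate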
LANA-H2A inh: blocks KSHV LANA binding to histone H2A/H2B. Q9QR71. cell-free LANA-H2A/H2B peptide, fluorescence polarization. inhibition, % (concentration not given with the values). 320,000 compounds, 0.6% hits; in the data active means inhibition mostly above about 10%, no sharp cut-off; inactive means mostly below about 6.7%
ABHD5 PLIN5 PPI: blocks binding of human ABHD5 to perilipin-5 | Q00G26+Q8WTS1 | Split G. princeps luciferase complementation, luminescence, 4 h | inhibition, % at 4 µM | 360,000 compounds, 0.78% hits;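 active means inhibition above the mean inhibition across every tested compound plus 3 SD, cut at about 22% in these data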
PRMT1 inh: inhibitors of human PRMT1; 370,000 compounds, 1.3% hits; recombinant PRMT1, activity-based probe fluorescence polarization; Q99873; inhibition, % at 2.79 µM;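 active means inhibition above about 21% made by adding two undisclosed values, limit read from the data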
Target sequence (Q99873 whole entry, looked up): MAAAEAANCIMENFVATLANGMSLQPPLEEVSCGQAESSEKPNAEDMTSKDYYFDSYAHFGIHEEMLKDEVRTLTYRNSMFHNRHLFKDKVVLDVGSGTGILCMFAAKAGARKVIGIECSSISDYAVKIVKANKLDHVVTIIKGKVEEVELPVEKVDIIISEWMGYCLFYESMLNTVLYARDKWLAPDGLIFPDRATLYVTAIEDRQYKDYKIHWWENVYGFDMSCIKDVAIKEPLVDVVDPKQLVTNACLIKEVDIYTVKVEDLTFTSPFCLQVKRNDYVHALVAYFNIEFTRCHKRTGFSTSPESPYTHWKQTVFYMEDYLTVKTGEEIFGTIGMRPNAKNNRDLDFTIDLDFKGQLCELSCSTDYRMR
rCAG bind conf: r(CAG) RNA repeat binding, confirmation. shares compounds with rCAG binder. TO-PRO-1 dye displacement fluorescence. inhibition, % at 3 µM. 4,300 compounds, 70% hits. AID 652065;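 active means inhibition above a per-plate cutoff, the mean inhibition of sample wells plus 3 SD, cut at about 35% in these data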;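 further: loss of TO-PRO-1 fluorescence as compound displaces dye from 1x1 AA loop RNA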
dCAG dye counter: counter-screen for rCAG RNA binders: DNA CAG dye complex inhibitors | shares compounds with rCAG binder | inhibition, % at 3 µM | d(CAG) DNA oligo TO-PRO-1 dye displacement, fluorescence | 4,300 compounds, 94% hits | AID 652068;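 active means inhibition above its plate's cutoff, the mean test-well inhibition plus 3 SD, cut at about 4.8% in these data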;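 further: hits displace the dye from DNA and so lower well fluorescence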
PRMT1 inh conf: confirmation of human PRMT1 inhibitors; AID 687036; shares compounds with PRMT1 inh; recombinant His-PRMT1, activity-based probe fluorescence polarization; 3,300 compounds, 42% hits; inhibition, % at 2.79 µM;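 active means mean inhibition across replicates above the hit cutoff derived for the earlier primary screen, cut at about 22% in these data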
Of the large screens only hits and unclear results are named; the others gave an inactive call (follow-up assays come after a bar, where shown).

O=C(CSCc1ccccc1)N1CCN(Cc2ccc3c(c2)OCO3)CC1	none
C[C@H](CO)N1C[C@H](C)[C@@H](CN(C)Cc2ccc(C(=O)O)cc2)Oc2ncc(-c3ccc(C(=O)N(C)C)cc3)cc2C1=O	none (no result: ALR inh, Rtt109 HAT inh, LANA-H2A inh)
O=C(CCc1ccc(S(=O)(=O)N2CCOCC2)cc1)N/N=C/c1ccc(O)c(O)c1O	rCAG binder 40, ALR inh 99, Rtt109 HAT inh inconclusive, PRMT1 inh 33 | rCAG bind conf 46 | dCAG dye counter 16 | PRMT1 inh conf 50
N#Cc1c(SCC(=O)Nc2ccccc2C(F)(F)F)sc2c(O)cc(=O)[nH]c12	rCAG binder 50, PRMT1 inh 31 | rCAG bind conf inactive | dCAG dye counter 6.3 | PRMT1 inh conf inactive
Cc1cc(C)cc(CC(=O)N2CCC2(C)C(=O)NS(=O)(=O)c2ccc(C(C)(C)C)cc2)c1 (stereo not drawn)	rCAG binder 58 (no result: ALR inh, Rtt109 HAT inh, LANA-H2A inh) | rCAG bind conf 50 | dCAG dye counter 15
CCOC(=O)c1c(/N=C/c2cc([N+](=O)[O-])ccc2O)sc(C)c1C	rCAG binder 65, ALR inh 98, PRMT1 inh 29 | rCAG bind conf inactive | dCAG dye counter 7.2 | PRMT1 inh conf inactive
CN(CCCC1CCCC1)C(=O)CCc1nnc(-c2ccccc2)o1	none
O=C(CN1C(=O)/C(=C2\SC(=S)N(CCS(=O)(=O)O)C2=O)c2ccccc21)Nc1cccc(Br)c1	rCAG binder 88.1 (no result: ALR inh) | rCAG bind conf 89.5 | dCAG dye counter 65.4
COc1cccc(N2C(=O)C3CCCN3C2c2ccc(Cl)cc2)c1 (stereo not drawn)	none
Cc1c(CCCC(=O)O)sc(N)c1C(=O)c1cccc(C(F)(F)F)c1	rCAG binder 47, ALR inh 96, PRMT1 inh 31 | rCAG bind conf inactive | dCAG dye counter 5.0 | PRMT1 inh conf inactive
COCC(=O)N1CCC(Oc2ccc(C(=O)N3CCN(C)C[C@@H]3C(C)C)cc2)CC1	none (no result: ALR inh, LANA-H2A inh)
Cc1[nH]c2ccccc2c1/C=N/NC(=O)c1cccc([N+](=O)[O-])c1	none
CCOC(=O)N[C@H](C(=O)N1CCC[C@H]1C(=O)NCCc1ccccc1Cl)c1ccccc1	none (no result: ALR inh, Rtt109 HAT inh, LANA-H2A inh, ABHD5 PLIN5 PPI)
O=C1/C(=C/c2ccco2)SC(=S)N1c1cccnc1	rCAG binder 65, PRMT1 inh 46 (no result: ALR inh, LANA-H2A inh) | rCAG bind conf 55 | dCAG dye counter 26 | PRMT1 inh conf inactive
O=C(NN1C(=O)/C(=C/C=C/c2ccco2)SC1=S)c1ccncc1	rCAG binder 77, PRMT1 inh 53 (no result: Rtt109 HAT inh) | rCAG bind conf 81 | dCAG dye counter 48 | PRMT1 inh conf 52
Oc1ccc(NC(=S)N=Nc2c(O)[nH]c3ccc(Br)cc23)cc1	none (no result: ALR inh, LANA-H2A inh)
O=C(Nc1cccc(C(F)(F)F)c1)c1ccc2sc([C@@H]3O[C@H](CO)[C@H](O)[C@H](O)[C@H]3O)nc2c1	none (no result: ALR inh, Rtt109 HAT inh, LANA-H2A inh)
Cc1c(OC(C)C(=O)N2C[C@H]3C[C@@H](C2)c2cccc(=O)n2C3)ccc2c3c(c(=O)oc12)CCCC3 (stereo partly drawn)	none
O=C(/C=C/c1ccc([N+](=O)[O-])cc1)/C=C/c1ccco1	rCAG binder 47, ABHD5 PLIN5 PPI 63, PRMT1 inh 40 (no result: ALR inh) | rCAG bind conf inactive | dCAG dye counter 12 | PRMT1 inh conf 60
CC1=C(C)C(O)N(Cc2ccccc2)C1=O (stereo not drawn)	none
Cc1c(O)nc(SCC(=O)Nc2ccc3c4c(cccc24)CC3)n(-c2ccccc2)c1=O	rCAG binder 39, PRMT1 inh 29 (no result: ALR inh, Rtt109 HAT inh) | rCAG bind conf inactive | dCAG dye counter 9.2 | PRMT1 inh conf 23
O=C(Nn1c(O)c(C=C2N=c3ccccc3=N2)sc1=S)c1cccc(Cl)c1	rCAG binder 73, PRMT1 inh 39 | rCAG bind conf 43 | dCAG dye counter 15 | PRMT1 inh conf inactive
C[C@@H]1CN([C@@H](C)CO)C(=O)CCCn2cc(nn2)CO[C@H]1CN(C)S(=O)(=O)c1ccc(C#N)cc1	none (no result: ALR inh, Rtt109 HAT inh, LANA-H2A inh)
O=C(NNC(=O)c1cc2ccccc2cc1O)c1cccs1	none
N#Cc1c(SCC(=O)Nc2ccc(Cl)cc2Cl)sc2c(O)cc(=O)[nH]c12	rCAG binder 44, ALR inh 99, PRMT1 inh 30 | rCAG bind conf inactive | dCAG dye counter 13 | PRMT1 inh conf inactive
O=C(CSc1ncnc2scc(-c3ccc(Cl)cc3)c12)Nc1ccccc1-c1ccccc1	none (no result: ALR inh, Rtt109 HAT inh, LANA-H2A inh, ABHD5 PLIN5 PPI)
Oc1ccc(/C=N/NC(=S)Nc2cccnc2)c(O)c1O	rCAG binder 44, PRMT1 inh 67 (no result: ALR inh, LANA-H2A inh) | rCAG bind conf 39 | dCAG dye counter 15 | PRMT1 inh conf 88
O=C(CSc1ccc(-c2ccco2)nn1)c1ccc(F)cc1	rCAG binder 37, PRMT1 inh 54 | rCAG bind conf inactive | dCAG dye counter inactive | PRMT1 inh conf inactive
O=C(Cc1ccc(Br)cc1)N1CCN(C(=O)c2ccccc2)CC1	none
CC(C)N1C(=O)S/C(=C\c2ccc(-c3ccc(Cl)c(C(=O)O)c3)o2)C1=O	rCAG binder 51, PRMT1 inh 52 | rCAG bind conf 47 | dCAG dye counter 16 | PRMT1 inh conf inactive
COC(=O)[C@]12C[C@H](CC(=O)NCc3cccc(C(F)(F)F)c3)C(=O)N(Cc3ccco3)C1=C[C@H](C(C)(C)C)O[C@@H]2C	none (no result: ALR inh, Rtt109 HAT inh, LANA-H2A inh, ABHD5 PLIN5 PPI)
CC(C(=O)OCC(=O)Nc1ccc2c(c1)OCO2)N1C(=O)c2ccccc2C1=O (stereo not drawn)	none
O=C1NC(=S)S/C1=C\c1cc(Cl)cc(Cl)c1O	rCAG binder 38, PRMT1 inh 32 (no result: ALR inh, LANA-H2A inh) | rCAG bind conf 47 | dCAG dye counter 15 | PRMT1 inh conf 34
Cc1cc(N/N=C/c2ccc(N(C)C)cc2)c2ccccc2n1	none
O=S(=O)(NCC(c1ccco1)N1CCN(c2ccc(F)cc2)CC1)c1ccc(F)cc1 (stereo not drawn)	none
O=C(N[C@@H]1CCCc2c1cnn2-c1ccc(F)cc1F)c1ccccn1	none (no result: rCAG binder, ALR inh, Rtt109 HAT inh, LANA-H2A inh, ABHD5 PLIN5 PPI)
O=C(O)/C(=C/c1ccc(Cl)c([N+](=O)[O-])c1)c1ccc(S(=O)(=O)N2CCCCC2)s1	rCAG binder 89, PRMT1 inh 39 (no result: ALR inh, LANA-H2A inh) | rCAG bind conf 77 | dCAG dye counter 40 | PRMT1 inh conf inactive
Cc1ccc(C)c(NC(=O)CSc2nc3nc(-c4cccs4)cc(C(F)(F)F)c3c(=O)[nH]2)c1	rCAG binder 57.8 | rCAG bind conf 82.9 | dCAG dye counter 47.0
O=[N+]([O-])c1c(Nc2ccccc2O)cc(Cl)c2nonc12	rCAG binder 41, ABHD5 PLIN5 PPI 63, PRMT1 inh 60 | rCAG bind conf inactive | dCAG dye counter 9.7 | PRMT1 inh conf 53
O=C(CSc1nnc(SCc2ccccc2)s1)N/N=C/c1c(Cl)cccc1Cl	none
Cn1nc([N+](=O)[O-])c(C(C#N)c2ccccn2)c(Cl)c1=O (stereo not drawn)	none
